Hits are enriched below; roughly 10% of the tested compounds scored in any of these assays.
FLuc inh-1 = Photinus pyralis luciferase inhibition | P08659 | purified P. pyralis luciferase, luminescence, biochemical | Potency, µM (top dose mostly 115 µM), actives largely listed as inhibitors | 76,000 tested, 2.5% active; further: on the % scale 0 is the no-effect control and ±100 the full control effect; nearly all actives have a fitted effect of over 65% in size
Target sequence (P08659 whole entry, looked up): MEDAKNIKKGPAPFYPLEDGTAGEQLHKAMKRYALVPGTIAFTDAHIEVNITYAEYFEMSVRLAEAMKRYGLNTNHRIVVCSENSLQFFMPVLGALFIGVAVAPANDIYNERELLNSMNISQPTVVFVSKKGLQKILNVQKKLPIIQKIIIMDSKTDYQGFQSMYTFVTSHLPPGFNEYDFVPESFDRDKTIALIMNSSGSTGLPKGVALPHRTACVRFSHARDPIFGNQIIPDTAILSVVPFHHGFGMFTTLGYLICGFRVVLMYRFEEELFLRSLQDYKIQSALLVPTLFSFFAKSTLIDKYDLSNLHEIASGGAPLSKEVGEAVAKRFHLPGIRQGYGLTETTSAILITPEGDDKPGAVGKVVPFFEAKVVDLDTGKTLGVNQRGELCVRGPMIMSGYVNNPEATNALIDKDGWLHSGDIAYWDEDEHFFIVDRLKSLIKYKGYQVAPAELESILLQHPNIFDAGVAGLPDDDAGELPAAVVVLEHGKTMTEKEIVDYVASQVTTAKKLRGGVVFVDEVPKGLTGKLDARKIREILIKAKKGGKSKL
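Inhibitors were tested against purified firefly luciferase in a biochemical, low-substrate format (both substrates at 10uM) and luminescence measured with a CCD imager.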
3T3 cytotox = kills NIH 3T3 cells; 94,000 tested, 4.3% active; NIH 3T3 viability, CellTiter-Glo ATP luminescence, 48-72 h; Potency, µM (highest dose often 96.7 µM), for the others: at the top dose activity change, negative = cytotoxicity, usual class: inhibitors; further: on the % scale 0 is the no-effect control and ±100 the full control effect; nearly all actives have a fitted effect of over 55% in size
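Viability of NIH 3T3 cells after 48 or 72 hr compound treatment at 37 °C was assessed by CellTiter-Glo, with luminescence imaged following a 10 min room-temperature step.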
NPR1 antag = blocks ANP-stimulated signaling of human Npr1 receptor; Potency, µM (series often up to 46.3 µM), for inactives: at the highest dose activity change, negative = inhibition, hits mostly inhibitors; AID 1347048; HEK293 hNpr1 GloSensor cGMP, ANP-stimulated luminescence; 76,000 tested, 1.6% active; calls by dose curve; further: on the % scale 0 is the no-effect control and ±100 the full control effect; nearly all actives have a fitted effect of over 60% in size
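HEK293 cells stably expressing human Npr1 and cGMP GloSensor pGS-40F, loaded 2 h with 2% GloSensor reagent, given compound 30 min at room temperature. Luminescence read before and 20 min after 0.1 nM hNppA.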
HEK cytotox = HEK 293 cell cytotoxicity; 94,000 tested, 6.6% active; HEK 293 viability, ATP luminescence (CellTiter-Glo), 48-72 h; Potency, µM (top dose mostly 115 µM), for inactives: at the highest dose activity change, negative = cytotoxicity, hits mostly inhibitors; further: on the % scale 0 is the no-effect control and ±100 the full control effect; nearly all actives have a fitted effect of over 60% in size
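Luminescence from cellular ATP, measured with CellTiter-Glo, indicates HEK 293 viability. Cells plated at 250 cells/well are treated with compound for 48 or 72 hr at 37 degree Celsius before reagent addition.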
GPT2 inhibitor = blocks human glutamate pyruvate transaminase 2 | Q8TD30 | Recombinant GPT2, coupled pyruvate oxidase/HRP Amplex Red fluorescence | Potency, µM (titrated, usually from 57.7 µM), without a hit: at the top dose activity change, negative = inhibition, usual class: inhibitors | 100,000 tested, 0.25% active; further: on the % scale 0 is the no-effect control and ±100 the full control effect; nearly all actives have a fitted effect of over 60% in size
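Recombinant GPT2 (10ng/uL) with 250uM a-KG and 2mM L-alanine, 30 min at room temperature, in HEPES pH 7.5 buffer. Pyruvate detected by pyruvate oxidase/HRP/Amplex Red fluorescence after 30 min in the dark; AOA (50uM) as positive control.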
FLuc SDR -ATP = firefly luciferase binding stabilization, ATP absent; shares compounds with FLuc inh-1; Purified FLuc-C-HiBiT, Nano-Glo HiBiT luminescence, no ATP; Potency, µM (doses to about 32.7 µM), for the others: at the top dose activation (signal gain), actives largely listed as activators; 1,300 tested, 7.8% active; AID 1963318; further: nearly all actives have a fitted effect of over 55% in size
FLuc SDR ATP = binders stabilizing firefly luciferase, plus ATP; shares compounds with FLuc inh-1; Potency, µM (highest dose often 32.7 µM), for the others: at the top dose activation (gain of signal), actives largely listed as activators; purified FLuc-C-HiBiT + ATP, HiBiT complementation luminescence; 1,300 tested, 8.7% active;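 further: signal reports ligand binding via conformational change of the enzyme rather than luciferase catalysis; % of control where 0% means no effect; nearly all actives have a fitted effect of over 55% in size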
FLuc inh-2 = inhibitors of firefly luciferase enzymatic activity; purified FLuc-C-HiBiT enzyme, luciferin luminescence; AID 1963320; Potency, µM (series often up to 32.7 µM), without a hit: at the top dose activity change, negative = inhibition, actives largely listed as inhibitors; 1,300 tested, 42% active; shares compounds with FLuc inh-1; further: on the % scale 0 is the no-effect control and ±100 the full control effect; nearly all actives have a fitted effect of over 70% in size
Active calls of the source: *; i = inactive; ? = inconclusive; . = not tested or not shown; [ ] = dose if it differs, or a comment. Unless noted, the call rests on the fitted dose curve; in most records, active means well fitted curve in the direction sought with a large enough effect; inconclusive means small, poorly fitted or top-dose-only effect, or another doubt; inactive means no such curve, though single readings can be large; an effect the other way counts as inactive or inconclusive. Potency means the concentration at half of the fitted maximal effect.

SMILES | FLuc inh-1 | 3T3 cytotox | NPR1 antag | HEK cytotox | GPT2 inhibitor | FLuc SDR -ATP | FLuc SDR ATP | FLuc inh-2
COCCNC(=O)c1ccc2c(c1)C1(CCN(C)C1)CN2Cc1csc(C)n1 (centres undefined) | i | ? | 2%[70.6 µM] | -13%[172 µM] | -29%[88.5 µM] | . | . | .
CC(=O)N[C@@H]1C[C@H](Cc2ccccc2)O[C@H](c2c(C)nn(C(C)(C)C)c2C)C1 | i | -12% | 2% | i | i | . | . | .
COc1ccc(-c2noc(Nc3ccc(C)c(C)c3)n2)cc1 | 8.9µM* | ? | -19% | 40µM* | i | 20% | 12% | ?
O=C1CC(c2ccccc2)N(Cc2ccncc2)CCCN(C(=O)c2ccsc2)CCN1 (centres undefined) | i | -15% | -1% | -7% | -3% | . | . | .
CC(=O)N1CCC(COc2ccc3c(cnn3CC[S+](C)(=O)[O-])c2)CC1 | ? | ? | -1%[70.6 µM] | -25%[172 µM] | -11%[88.5 µM] | . | . | .
CCNC(=O)c1cccnc1OC1CCN(C(=O)c2ccccc2Cl)C1 (centres undefined) | i | i | -4% | 13% | i | . | . | .
CCS(=O)(=O)N1C[C@@H]2CN(c3nccc(NC)n3)C[C@]2(C(=O)O)C1 | i | -2% | 19% | 4% | -3% | . | . | .
Cc1ccc2nc(-c3ccc(N)cc3)sc2c1S(=O)(=O)O | . | . | . | . | . | ? | ? | 2.5µM*
Cc1ccc(C)c(N2CCN(C(=O)c3ccc(NC(=O)c4nsc5ccccc45)cc3)CC2)c1 | . | . | . | . | . | 17% | ? | ?
O=C(c1ccccc1Br)N1CCN(c2cc(-c3cccs3)[nH]n2)CC1 | i | ? | -25% | ? | -8% | . | . | .
CCCCOc1nc(N)c2[nH]c(=O)n(Cc3cccc(CC(=O)OC)c3)c2n1 | . | . | . | . | . | 11% | 7% | 2%
O=C(Nc1ccc(Cl)cc1)N1CCn2c(nn(-c3ccc(C(F)(F)F)cc3)c2=O)C1 | i | ? | ? | ? | 4% | . | . | .
COCCn1c(C)cnc1CC1CCN(C(=O)c2c[nH]c3ccccc23)CC1 | i | i | 3% | i | i | . | . | .
CCc1ccc(C2=CC(c3cccc(C)c3)n3c(nc4ccccc43)N2)cc1 (centres undefined) | . | . | . | . | . | 11µM* | ? | 0.88µM*
Cc1cnc(CCNC(=O)Nc2ccc3c(c2)OCCO3)n1Cc1ccc(F)cc1 | 14µM* | -19% | -29% | 40µM* | 2% | 19% | 15% | ?
COc1ccc(/C=C/c2ccc3c(c2)C(=O)N2C[C@@H](NC(=O)c4cccn4C)C[C@H]2C(=O)N3)cc1 | i | ? | -12% | ? | -4% | . | . | .
Cc1ccc(-c2ncc3c(n2)OCCN(Cc2ccc(F)cc2F)C3=O)cc1 | 3.2µM* | ? | ? | -22%[172 µM] | 0%[88.5 µM] | 12%[49.3 µM] | 11%[49.3 µM] | -4%[49.3 µM]
Cc1ccnn1CC(=O)N1CCOc2c(O)cc(-c3cccc(Cl)c3)cc2C1 | i | ? | -28% | ? | -8% | . | . | .
Cc1cccc(-c2cccc(CN3CCC(NC(=O)C4CCCC4)CC3)c2)c1 | . | -9% | . | i | i | . | . | .
CC(C)Oc1ccc(C(=O)Nc2ccc(-c3nc4ccccc4s3)cc2)cc1 | . | . | . | . | . | 18% | 10% | 4%
Cc1ccc(N2CCC(NC(=O)c3ccc(N(C)C)cc3)C2=O)cc1C (centres undefined) | ? | -28% | -13% | -16% | -2% | . | . | .
CN(C)CCOCC1(C)COc2ccc(C(=O)NCc3cccc(F)c3)cc2N1 (centres undefined) | i | ? | 4%[70.6 µM] | ? | 2%[88.5 µM] | . | . | .
O=C(O)c1cccc(-c2noc(-c3ccc(C(F)(F)F)cc3)n2)c1 | . | . | . | . | . | 7µM* | 0.0062µM* | 0.0035µM*
CCN(CC1CCOCC1)C(=O)c1cc(COc2ccccc2F)[nH]n1 | i | -1% | 5% | -11% | -3% | . | . | .
COc1cccc(-n2cc(CN(C)c3ncncn3)cn2)c1 | 13µM* | -27% | 1% | -17% | 0%[11.5 µM] | 17% | 11% | -16%
SMILES | FLuc inh-1 | 3T3 cytotox | NPR1 antag | HEK cytotox | GPT2 inhibitor | FLuc SDR -ATP | FLuc SDR ATP | FLuc inh-2
COc1ccccc1Nc1ccnc(N2CCCC2C(=O)NCC2CC2)n1 (centres undefined) | . | ? | . | ? | -14% | . | . | .
Brc1ccc(-c2nc(-c3ccccn3)no2)o1 | . | . | . | . | . | ? | ? | 1.2µM*
COc1cc(CNC(=O)CCC2CCN(C(=O)c3ccccc3F)CC2)cc(OC)c1 | i | -8% | 0% | 4% | -7% | . | . | .
COc1ccc(-c2cc3c(cn2)CN(C(C)=O)CCN3)cc1 | . | . | . | . | . | 28%[49.3 µM] | 18%[49.3 µM] | 13µM*
COc1cc(-c2nc3ccccc3s2)ccc1O | . | . | . | . | . | 24% | 17% | 11µM*
O=C(Nc1ccccc1)c1nc2c(o1)CCN(Cc1ccccn1)CC2 | 4µM* | ? | ? | ? | -7%[88.5 µM] | 26%[49.3 µM] | ? | ?
CN1CC2(CCCN(C(=O)c3cn4cc(Cl)ccc4n3)C2)OC1=O (centres undefined) | ? | -15% | 2% | 1% | 1% | . | . | .
Cc1ccc(N2CCN(c3nc(C(=O)O)cs3)CC2)cc1 | 1.4µM* | -6% | -16% | -2% | -1% | 13% | ? | 2µM*
COc1ccccc1Nc1ccnc(N2CCC(C(=O)NC3CCCC3)CC2)n1 | . | ? | . | ? | -10% | . | . | .
CC(C)c1ccc(CC(=O)N2CCCc3ncc(C(=O)NCc4cccc(Cl)c4)cc32)cc1 | i | ? | -13% | ? | -12% | . | . | .
COc1ccc(CNC(=O)Cn2c(N3CCc4ccccc4C3)nc(C)cc2=O)cc1 | i | ? | -10% | ? | 4% | . | . | .
CC(C)c1noc(CCn2ccnc2-c2cnc[nH]2)n1 | i | -24% | 1% | -16% | -9% | . | . | .
COc1ccc(C(=O)N2CCCC(c3nc(-c4ccccc4)no3)CCNC(=O)CC2)c(OC)n1 (centres undefined) | 7.9µM* | -15% | ? | -21% | i | 17% | 15% | ?
CC1=C[C@@H](CN2CCN(CCO)CC2)[C@H](C(C)C)C[C@H]1Cc1nnc(-c2ccc([N+](=O)[O-])cc2)o1 | i | ? | -3% | ? | -2% | . | . | .
COc1ccccc1Cn1c(=O)c(C(=O)N2CCN(C(=O)Nc3ccc(Cl)cc3)CC2)nc2cccnc21 | . | ? | . | ? | 1% | . | . | .

Bioassay records deposited in PubChem BioAssay by National Center for Advancing Translational Sciences (NCATS).
